Here are results for 35 compounds from ChEMBL document CHEMBL3433997, “St. Jude Leishmania screening dataset” (2016).

What all share (format): functional
The target in experiment [1] is Solute carrier family 2, facilitated glucose transporter member 1 (Homo sapiens) (UniProt P11166). As to the kind of experiment: ST_JUDE_LEISH: Cytotoxicity at 2uM final concentration against transgenic Leishmania Mexicana promastigotes LmGLUT1 that are glucose transport deficient and complemented with the human glucose transporter GLUT1. Activity is measured by DNA content using SYBR green in vitro.

The target in experiment [2] is Hexose transporter 1 (Plasmodium falciparum) (UniProt O97467). Kind of experiment: ST_JUDE_LEISH: Cytotoxicity at 2uM final concentration against transgenic Leishmania Mexicana promastigotes LmPfHT that are glucose transport deficient and complemented with the Plasmodium falciparum hexose transporter. Activity is measured by DNA content using SYBR green in vitro.
Experiment [3] has as its target Glucose transporter (Leishmania mexicana) (UniProt O61059). As to the kind of experiment: ST_JUDE_LEISH: Cytotoxicity at 2uM final concentration against transgenic Leishmania Mexicana promastigotes LmGT2 that are glucose transport deficient and complemented with the L. Mexicana glucose transporter 2. Activity is measured by DNA content using SYBR green in vitro.

Solute carrier family 2, facilitated glucose transporter member 1 (Homo sapiens), sequence (P11166 whole entry): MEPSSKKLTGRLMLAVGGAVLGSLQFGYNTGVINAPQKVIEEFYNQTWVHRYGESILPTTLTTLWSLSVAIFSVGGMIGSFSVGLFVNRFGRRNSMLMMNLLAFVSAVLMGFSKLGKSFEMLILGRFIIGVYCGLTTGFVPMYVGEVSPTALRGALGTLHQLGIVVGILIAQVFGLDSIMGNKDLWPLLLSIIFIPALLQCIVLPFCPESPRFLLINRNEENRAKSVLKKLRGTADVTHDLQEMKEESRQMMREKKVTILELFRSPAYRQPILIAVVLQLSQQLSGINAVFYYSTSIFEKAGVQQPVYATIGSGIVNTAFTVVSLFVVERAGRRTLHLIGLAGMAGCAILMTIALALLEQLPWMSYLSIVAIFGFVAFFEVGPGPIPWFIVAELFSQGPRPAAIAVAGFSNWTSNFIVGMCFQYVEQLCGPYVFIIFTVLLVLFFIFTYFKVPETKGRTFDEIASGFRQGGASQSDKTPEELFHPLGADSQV

For the compound `Cc1cccc2nc(-c3ccc(-c4cccc(CNCCCN5CCCC5=O)c4)cc3)[nH]c12`, the inhibition in experiment [1] was 7.98%; in experiment [2], 9.6%; in experiment [3], 8.02%.
Regarding `COc1ccc(S(=O)(=O)N(CC(=O)NN=C(C)c2cccs2)c2cc(C)cc(C)c2)cc1OC`, the inhibition was 0.78% in experiment [1], 2.03% in experiment [2] and -1.17% in experiment [3].
For `CC[C@H](NC(=O)c1c(CC2CCN(CC(C)=O)CC2)c(-c2ccccc2)nc2ccccc12)c1ccccc1`, the inhibition is 2.8% in experiment [1], 3.28% in experiment [2] and 0.03% in experiment [3].
In the case of `NCC(=O)NC12CC3CC(CC(C3)C1)C2`, the inhibition in experiment [1] came out at 1.01%; in experiment [2] it was 2.25%; in experiment [3], 1.66%.
The like results for `CCC(NC[C@@H](O)[C@H](Cc1ccccc1)NC(=O)c1cc(C2CCCC2)cc(N2CCCC2=O)c1)c1cccc(Cl)c1` (stereo not given in full) were, in that order, 2.16%, 2.04% and 4.65%.
As to `C=CCN1C(=O)C(C(C)=O)=C(O)C1c1ccccc1` (stereo not given), the results for the inhibition in experiment [1], in experiment [2] and in experiment [3] were -0.92%, -4.02% and 0.66%, respectively.
For `CCCC(C)Nc1nc(C)cc(N[C@@H](CC(C)C)C(=O)Nc2ccc(OC)cc2)n1` (stereo not given in full), in that order: 3.3%, 3.9% and 1.36%.
The like results for `Cc1ccccc1C1CCN(C2CCC(NC(=O)/C=C/c3ccc(OC(F)(F)F)cc3)CC2)CC1` (stereo not given) were, in that order, -0.78%, -1.35% and 0.34%.
For `N=C(N)NC(=O)Nc1cc(Cl)c(Cl)c(Cl)c1`, in that order: 2.56%, 4% and 2.18%.
On to `CC1(C)NC(N)=NC(=N)N1OCCOc1ccc2ccccc2c1`, for which the inhibition in experiment [1] was 0.95%; in experiment [2] it was -0.86%; in experiment [3], 1.3%.
The like results for `CCC(C)NC(=O)Cn1c2ncccc2c(=O)n1-c1ccc(C)cc1` (stereo not given) were, in that order, 5.25%, 4.88% and 0.04%.
The like results for `CN(C(=O)C(C)(C)Oc1ccc(Cl)cc1)C1CCN(CCCCCNC(=O)/C=C/c2ccc(Cl)c(Cl)c2)CC1` were, in that order, 1.85%, 2.76% and 0.52%.
Take `CN(C)c1nc(NN=Cc2cc(Cl)ccc2O)nc(Nc2ccc(F)cc2)n1`: the values for the inhibition in experiment [1], in experiment [2] and in experiment [3] were 13%, 11% and 10.9%, respectively.
`Cc1[nH]c(C)c(-c2ccc(Oc3ccc(Cl)cc3)cc2)c(=O)c1Br`: the inhibition is -0.61% in experiment [1], 0.25% in experiment [2] and -0.13% in experiment [3].
The like results for `COc1ccc2nc(C)cc(N/N=C/C=C/c3ccccc3)c2c1` were, in that order, 5.48%, 7.46% and 3.79%.
Consider `CCc1cn2c3c(cc(C(=O)N[C@@H](Cc4ccccc4)[C@H](O)CNC(C)(C)CCCC(C)C)cc13)N(C)S(=O)(=O)C2`, for which the inhibition came to 2.45% in experiment [1], 2.22% in experiment [2] and 0.85% in experiment [3].
The like results for `Cc1nnc2c(NC(=O)NC3CCCC3)cc3cc(-c4ccc(CN5CCCCC5)cc4)ccc3n12` were, in that order, 1.79%, 1.94% and 0.13%.
Consider `OCCOCn1cnc2cnc(N[C@H]3OC[C@H](O)[C@@H](O)[C@@H]3O)nc21`, for which the inhibition came to 0.99% in experiment [1], 2.06% in experiment [2] and 1.69% in experiment [3].
For the compound `CN1CCC(C(=O)Nc2ccc(-c3ccc(-c4nc5ccccc5[nH]4)cc3)cc2)CC1`, the inhibition in experiment [1] came to 2.95%; in experiment [2] it was 1.48%; in experiment [3] it was 0.83%.
As for `CC(C)NCc1cccc(-c2ccc(NC(=O)c3cccc(C#N)c3)cc2)c1`, the inhibition in experiment [1] was 0.25%; in experiment [2], 0.74%; in experiment [3] it was 2.32%.
Take `COc1cccc2cc(C(=O)N[C@@H](CC(C)C)C(=O)N[C@H](C=NNC(=O)OC(C)(C)C)Cc3ccccc3)oc12`: the inhibition in experiment [1] is 7.26%; in experiment [2] it was 6.28%; in experiment [3], 4.09%.
Take `CCCC1(C)CSc2ccccc2C(c2ccccc2)N1` (stereo not given): the results for the inhibition in experiment [1], in experiment [2] and in experiment [3] were 4.9%, 6.11% and 7.67%, respectively.
For `O=C(/C=C/c1ccc(C(F)(F)F)cc1)NCCCCCN1CCN(C(=O)Nc2ccc(Cl)c(Cl)c2)CC1`, in that order: 0.91%, 2.31% and -0.42%.
For `COC(=O)c1cc(OC)c(OC)cc1NC(=O)NC12CC3CC(CC(C3)C1)C2`, in that order: 4.1%, 2.13% and 1.18%.
With `COc1ccc(-c2cnc3ccc(NC4CCC(O)CC4)nn23)cn1` (stereo not given), the inhibition in experiment [1] was determined as 2.52%; in experiment [2], 0.45%; in experiment [3], 0.93%.
The like results for `CCOC(=O)c1nc(-c2cc(Cl)nc(Cl)c2)[nH]c1NC(=S)NCCCN1CCOCC1` were, in that order, 2.49%, 1.96% and 0.84%.
For `O=C(NCCN1CCCC1)N1CCCN(c2ncnc3cc(-c4ccc(Cl)cc4)sc23)CC1`, in that order: 0.21%, 1.33% and 0.08%.
`CCNc1cc(C(=O)N[C@@H](Cc2ccccc2)[C@H](O)CNCCCc2ccc(OC)cc2)cc(N2CCCC2=O)c1`: the results for the inhibition in experiment [1], in experiment [2] and in experiment [3] were 0.4%, 0.76% and 1.05%, respectively.
The like results for `FC(F)(F)c1cccc(Nc2nc3ccccc3nc2Nc2cccc(C(F)(F)F)c2)c1` were, in that order, -0.24%, 0.5% and 0.85%.
For `O=C(Nc1cc(Cl)cc(Cl)c1)c1cc(Cl)c(=O)n(Cc2cccc(Cl)c2)c1`, in that order: 3.25%, -1.14% and -1.24%.
As to `Cc1ccc(CN2CCCN(Cc3cccc(NC(=O)c4ccc(-c5ccccc5)cc4)c3)CC2)cc1C`, the inhibition in experiment [1] was 3.45%; in experiment [2] it was 2.98%; in experiment [3], 2.82%.
The like results for `CCCCCCN1CCCN(Cc2cccc(NC(=O)c3cc4ccccc4s3)c2)CC1` were, in that order, 2.73%, 3.42% and 0.46%.
For `O=C(Nc1ccc(Cl)cc1)c1ccc(CN2CCCN(Cc3ccsc3)CC2)cc1`, in that order: 2.78%, 1.42% and 7.21%.
`Cc1ccc(Nc2nccc(NCC(O)c3ccc(C(F)(F)F)cc3)n2)cc1` (stereo not given): the inhibition came out at 10% in experiment [1], 6.26% in experiment [2] and 3.67% in experiment [3].
Turning to `COc1ccc(CN(C)CCCOc2ccc(NC(=O)c3cccc4c(=O)c5cccc(F)c5[nH]c34)cc2)cc1OC`, the figures for the inhibition in experiment [1], in experiment [2] and in experiment [3] were 4.27%, 3.24% and 3.1%, respectively.
